5 sequences from publication PMC11006913 can be followed below.

Assay in all cases: PBM; 200 nM protein, PBS
Common to all, as to conditions: dsDNA, one strand shown

The target in assay [1] is T1, VENTX (Homo sapiens, UniProt O95231 78-163, R121Q).
T1 sequence: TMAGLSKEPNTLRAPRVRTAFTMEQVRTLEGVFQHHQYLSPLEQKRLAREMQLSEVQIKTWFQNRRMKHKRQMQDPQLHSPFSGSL

Assay [2] addresses HOXA4 (Homo sapiens, UniProt Q00056 201-287, W262R).
Assay [3] addresses HOXA7 (Homo sapiens, UniProt P31268 116-202).
In assay [4] the target is ALX4 (Homo sapiens, UniProt Q9H161 200-286).
In assay [5] the target is PRRX1 (Homo sapiens, UniProt P54821 80-166, F113S).
The target in assay [6] is HOXB6 (Homo sapiens, UniProt P17509 132-218, K202E).
Assay [7] has as its target ALX4 (Homo sapiens, UniProt Q9H161 200-286, Q225E).
For assay [8], the target named is HOXA2 (Homo sapiens, UniProt O43364 129-215, R185T).
Assay [9] addresses MSX2 (Homo sapiens, UniProt P35548 130-214, R199I).
Assay [10] concerns the target HOXA4 (Homo sapiens, UniProt Q00056 201-287).
Assay [11] deals with MSX2 (Homo sapiens, UniProt P35548 130-214).
The target in assay [12] is MSX2 (Homo sapiens, UniProt P35548 130-214, F161Y).
For assay [13], the target named is VAX1 (Homo sapiens, UniProt Q5SQQ9 86-172, T142I).
Assay [14] has as its target HOXA7 (Homo sapiens, UniProt P31268 116-202, W177C).
Assay [15] has as its target ALX1 (Homo sapiens, UniProt Q15699 118-204).
Assay [16] deals with HOXA4 (Homo sapiens, UniProt Q00056 201-287, W262F).
In assay [17] the target is PRRX1 (Homo sapiens, UniProt P54821 80-166).
In assay [18] the target is VAX1 (Homo sapiens, UniProt Q5SQQ9 86-172, K157R).
The target in assay [19] is HOXB6 (Homo sapiens, UniProt P17509 132-218).
Assay [20] deals with HOXA2 (Homo sapiens, UniProt O43364 129-215, R185K).
Chain of HOXA2 (Homo sapiens, UniProt O43364 129-215, R185K) (O43364 129-215 R185K): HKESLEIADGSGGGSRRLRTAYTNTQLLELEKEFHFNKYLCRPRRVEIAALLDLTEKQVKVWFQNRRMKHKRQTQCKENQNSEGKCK

Chain of ALX1 (Q15699 118-204): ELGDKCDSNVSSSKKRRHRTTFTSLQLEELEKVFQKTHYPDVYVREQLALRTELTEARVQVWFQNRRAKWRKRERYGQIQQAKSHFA
Chain of VAX1 (Homo sapiens, UniProt Q5SQQ9 86-172, K157R) (Q5SQQ9 86-172 K157R): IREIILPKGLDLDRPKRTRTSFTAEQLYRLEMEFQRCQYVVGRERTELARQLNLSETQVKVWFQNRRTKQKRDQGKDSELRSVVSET
Chain of PRRX1 (Homo sapiens, UniProt P54821 80-166) (P54821 80-166): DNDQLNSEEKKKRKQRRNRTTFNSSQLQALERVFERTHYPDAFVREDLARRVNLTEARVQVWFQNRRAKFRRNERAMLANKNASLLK
Chain of HOXB6 (Homo sapiens, UniProt P17509 132-218) (P17509 132-218): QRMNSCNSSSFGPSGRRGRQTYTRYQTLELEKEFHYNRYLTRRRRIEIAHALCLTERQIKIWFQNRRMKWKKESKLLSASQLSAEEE
Chain of HOXA4 (Homo sapiens, UniProt Q00056 201-287, W262F) (Q00056 201-287 W262F): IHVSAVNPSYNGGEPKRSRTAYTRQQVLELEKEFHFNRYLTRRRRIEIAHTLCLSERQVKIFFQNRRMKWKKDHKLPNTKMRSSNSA
Chain of MSX2 (Homo sapiens, UniProt P35548 130-214) (P35548 130-214): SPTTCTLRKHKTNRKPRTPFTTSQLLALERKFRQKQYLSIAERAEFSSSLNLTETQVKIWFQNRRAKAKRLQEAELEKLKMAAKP
Chain of MSX2 (Homo sapiens, UniProt P35548 130-214, F161Y) (P35548 130-214 F161Y): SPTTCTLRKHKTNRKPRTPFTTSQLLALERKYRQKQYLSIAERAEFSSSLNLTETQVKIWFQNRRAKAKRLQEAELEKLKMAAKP
Chain of HOXB6 (Homo sapiens, UniProt P17509 132-218, K202E) (P17509 132-218 K202E): as the sequence (P17509 132-218) above, with K71E counted along it
Chain of VAX1 (Homo sapiens, UniProt Q5SQQ9 86-172, T142I) (Q5SQQ9 86-172 T142I): as the sequence (Q5SQQ9 86-172 K157R) above, with T57I, R72K counted along it
Chain of HOXA7 (Homo sapiens, UniProt P31268 116-202, W177C) (P31268 116-202 W177C): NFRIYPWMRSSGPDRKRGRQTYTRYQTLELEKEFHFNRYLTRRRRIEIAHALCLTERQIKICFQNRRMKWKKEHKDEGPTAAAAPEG
Chain of ALX4 (Homo sapiens, UniProt Q9H161 200-286) (Q9H161 200-286): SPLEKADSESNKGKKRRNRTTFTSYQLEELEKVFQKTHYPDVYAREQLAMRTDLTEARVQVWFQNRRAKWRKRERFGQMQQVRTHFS
Chain of HOXA7 (Homo sapiens, UniProt P31268 116-202) (P31268 116-202): as the sequence (P31268 116-202 W177C) above, with C62W counted along it
Chain of PRRX1 (Homo sapiens, UniProt P54821 80-166, F113S) (P54821 80-166 F113S): as the sequence (P54821 80-166) above, with F34S counted along it
Chain of ALX4 (Homo sapiens, UniProt Q9H161 200-286, Q225E) (Q9H161 200-286 Q225E): as the sequence (Q9H161 200-286) above, with Q26E counted along it
Chain of HOXA4 (Homo sapiens, UniProt Q00056 201-287) (Q00056 201-287): as the sequence (Q00056 201-287 W262F) above, with F62W counted along it
Chain of MSX2 (Homo sapiens, UniProt P35548 130-214, R199I) (P35548 130-214 R199I): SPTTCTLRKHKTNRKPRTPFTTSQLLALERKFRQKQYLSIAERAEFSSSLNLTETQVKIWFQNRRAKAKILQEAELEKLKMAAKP
Chain of HOXA4 (Homo sapiens, UniProt Q00056 201-287, W262R) (Q00056 201-287 W262R): as the sequence (Q00056 201-287 W262F) above, with F62R counted along it
Chain of HOXA2 (Homo sapiens, UniProt O43364 129-215, R185T) (O43364 129-215 R185T): as the sequence (O43364 129-215 R185K) above, with K57T counted along it

In the case of CAATTAAA, the binding signal is 11.7 upbm affinity estimate (log intensity, higher = more binding, comparable within an allelic series) in assay [1]; 10.5 upbm affinity estimate (log intensity, higher = more binding, comparable within an allelic series) in assay [2]; 11.8 upbm affinity estimate (log intensity, higher = more binding, comparable within an allelic series) in assay [3]; 14 upbm affinity estimate (log intensity, higher = more binding, comparable within an allelic series) in assay [4]; 11.2 upbm affinity estimate (log intensity, higher = more binding, comparable within an allelic series) in [5]; 10 upbm affinity estimate (log intensity, higher = more binding, comparable within an allelic series) in [6]. The binding signal in [7] was 13.5 upbm affinity estimate (log intensity, higher = more binding, comparable within an allelic series); in [8], 12.6 upbm affinity estimate (log intensity, higher = more binding, comparable within an allelic series); in [9], 13.1 upbm affinity estimate (log intensity, higher = more binding, comparable within an allelic series); in [10] it was 13.6 upbm affinity estimate (log intensity, higher = more binding, comparable within an allelic series); in assay [11], 14 upbm affinity estimate (log intensity, higher = more binding, comparable within an allelic series); in [12], 13.7 upbm affinity estimate (log intensity, higher = more binding, comparable within an allelic series). In addition, the binding signal in assay [13] was 12.7 upbm affinity estimate (log intensity, higher = more binding, comparable within an allelic series); in assay [14], 8.84 upbm affinity estimate (log intensity, higher = more binding, comparable within an allelic series); in assay [15], 12.2 upbm affinity estimate (log intensity, higher = more binding, comparable within an allelic series); in [16], 11.3 upbm affinity estimate (log intensity, higher = more binding, comparable within an allelic series); in [17], 13.3 upbm affinity estimate (log intensity, higher = more binding, comparable within an allelic series); in assay [18], 12.8 upbm affinity estimate (log intensity, higher = more binding, comparable within an allelic series). Besides, the binding signal in [19] was 12.1 upbm affinity estimate (log intensity, higher = more binding, comparable within an allelic series).
AAATTAAT: the binding signal is 10.6 upbm affinity estimate (log intensity, higher = more binding, comparable within an allelic series) in assay [2]; 11.3 upbm affinity estimate (log intensity, higher = more binding, comparable within an allelic series) in assay [3]; 14 upbm affinity estimate (log intensity, higher = more binding, comparable within an allelic series) in [4]; 11.2 upbm affinity estimate (log intensity, higher = more binding, comparable within an allelic series) in assay [5]; 10.1 upbm affinity estimate (log intensity, higher = more binding, comparable within an allelic series) in assay [6]; 13.3 upbm affinity estimate (log intensity, higher = more binding, comparable within an allelic series) in assay [7]. Also, the binding signal in assay [9] was 12.2 upbm affinity estimate (log intensity, higher = more binding, comparable within an allelic series); in assay [10], 13.6 upbm affinity estimate (log intensity, higher = more binding, comparable within an allelic series); in assay [11] it was 13.4 upbm affinity estimate (log intensity, higher = more binding, comparable within an allelic series); in assay [12], 13.1 upbm affinity estimate (log intensity, higher = more binding, comparable within an allelic series); in [13] it was 12.5 upbm affinity estimate (log intensity, higher = more binding, comparable within an allelic series); in assay [14], 8.83 upbm affinity estimate (log intensity, higher = more binding, comparable within an allelic series). Moreover, the binding signal in assay [15] was 12.5 upbm affinity estimate (log intensity, higher = more binding, comparable within an allelic series); in assay [16], 11.5 upbm affinity estimate (log intensity, higher = more binding, comparable within an allelic series); in [17], 13.3 upbm affinity estimate (log intensity, higher = more binding, comparable within an allelic series); in assay [18], 12.4 upbm affinity estimate (log intensity, higher = more binding, comparable within an allelic series); in [19] it was 11.8 upbm affinity estimate (log intensity, higher = more binding, comparable within an allelic series).
Turning to ATTAATAG, the binding signal in assay [1] is 11.7 upbm affinity estimate (log intensity, higher = more binding, comparable within an allelic series); in assay [2], 10.6 upbm affinity estimate (log intensity, higher = more binding, comparable within an allelic series); in [3], 11.6 upbm affinity estimate (log intensity, higher = more binding, comparable within an allelic series); in [6], 10.1 upbm affinity estimate (log intensity, higher = more binding, comparable within an allelic series); in [10], 13.6 upbm affinity estimate (log intensity, higher = more binding, comparable within an allelic series); in assay [13], 12.5 upbm affinity estimate (log intensity, higher = more binding, comparable within an allelic series). The binding signal in [14] is 9.03 upbm affinity estimate (log intensity, higher = more binding, comparable within an allelic series); in assay [16], 11.3 upbm affinity estimate (log intensity, higher = more binding, comparable within an allelic series); in [18] it was 12.4 upbm affinity estimate (log intensity, higher = more binding, comparable within an allelic series); in assay [19], 12 upbm affinity estimate (log intensity, higher = more binding, comparable within an allelic series).
Regarding CCCTACGG, the binding signal in assay [1] was 8.13 upbm affinity estimate (log intensity, higher = more binding, comparable within an allelic series); in assay [2] it was 9.76 upbm affinity estimate (log intensity, higher = more binding, comparable within an allelic series); in assay [10], 9.86 upbm affinity estimate (log intensity, higher = more binding, comparable within an allelic series); in assay [16] it was 9.84 upbm affinity estimate (log intensity, higher = more binding, comparable within an allelic series).
On to ACTAATTG, for which the binding signal was 12.3 upbm affinity estimate (log intensity, higher = more binding, comparable within an allelic series) in assay [1]; 10.5 upbm affinity estimate (log intensity, higher = more binding, comparable within an allelic series) in assay [2]; 13.9 upbm affinity estimate (log intensity, higher = more binding, comparable within an allelic series) in [4]; 11.2 upbm affinity estimate (log intensity, higher = more binding, comparable within an allelic series) in assay [5]; 13.4 upbm affinity estimate (log intensity, higher = more binding, comparable within an allelic series) in assay [7]; 13.2 upbm affinity estimate (log intensity, higher = more binding, comparable within an allelic series) in assay [8]. Also, the binding signal in assay [9] is 13.1 upbm affinity estimate (log intensity, higher = more binding, comparable within an allelic series); in assay [20] it was 13.3 upbm affinity estimate (log intensity, higher = more binding, comparable within an allelic series); in [10] it was 13.7 upbm affinity estimate (log intensity, higher = more binding, comparable within an allelic series); in assay [11] it was 14 upbm affinity estimate (log intensity, higher = more binding, comparable within an allelic series); in [12] it was 13.7 upbm affinity estimate (log intensity, higher = more binding, comparable within an allelic series); in assay [13], 13 upbm affinity estimate (log intensity, higher = more binding, comparable within an allelic series). Moreover, the binding signal in [15] was 12.6 upbm affinity estimate (log intensity, higher = more binding, comparable within an allelic series); in assay [16], 11.4 upbm affinity estimate (log intensity, higher = more binding, comparable within an allelic series); in [17] it was 13.3 upbm affinity estimate (log intensity, higher = more binding, comparable within an allelic series); in [18] it was 13.3 upbm affinity estimate (log intensity, higher = more binding, comparable within an allelic series).
